A selection: hits, their analogues and other compounds. The true share with any hit is near 2.4%.
POLB inh: inhibitors of human DNA polymerase beta; P06746; Pol beta primer extension/strand displacement, fluorescence kinetic; Potency, µM (highest dose often 114 µM), without a hit: top-dose activity change, negative = inhibition, actives largely listed as inhibitors; 340,000 tested, 1.3% active; note: % is set by controls: 0 for no effect and ±100 for the full control effect
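Reaction started by 50 nM substrate onto compound-treated Pol beta (10 nM, 15 min preincubation, room temperature); plates read at 0 min and 10 min. Normalized concentration-effect data fitted by four-parameter Hill equation.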
TDP1 block: TDP1 (human) enzyme inhibition. 350,000 tested, 0.28% active. Potency, µM (highest dose often 130 µM), without a hit: at the top dose activity change, negative = inhibition, actives largely listed as inhibitors. AID 485290. recombinant TDP1, AlphaScreen DNA substrate cleavage; note: % is set by controls: 0 for no effect and ±100 for the full control effect; nearly all actives have a fitted effect of over 40% in size
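Compounds were preincubated with Tdp1 (1 nM final) for 15 min at room temperature before substrate (15 nM final) started a 5 min reaction; beads (10 ug/ml final) were then added for 10 min before AlphaScreen detection.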
POLI inh: inhibitors of human DNA polymerase iota; Q9UNA4; Pol iota fluorescent replication assay, 10 min; Potency, µM (top dose mostly 115 µM), without a hit: at the highest dose activity, negative = inhibition, hits mostly inhibitors; 390,000 tested, 1% active
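Pol iota at 10 nM preincubated 15 min with compounds at room temperature; reaction started with fluorescent substrate, 50 nM final. Fluorescence read kinetically at 0 and 10 min; buffer-only wells as negative control.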
POLH inh: DNA polymerase eta (human) inhibition; 390,000 tested, 1.2% active; Potency, µM (highest dose often 114 µM), for the others: top-dose activity change, negative = inhibition, actives largely listed as inhibitors; recombinant Pol eta, fluorescent DNA replication assay; AID 588591; Q9Y253; note: % is set by controls: 0 for no effect and ±100 for the full control effect
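Pol eta (10 nM) was preincubated with compounds for 15 min at room temperature, after which fluorescent replication substrate (50 nM final) was added to start the reaction. Fluorescence was read kinetically at 0 and 10 min.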
POLK inh: blocks human DNA polymerase kappa activity. 400,000 tested, 0.53% active. Potency, µM (series often up to 107 µM), without a hit: at the top dose activity, negative = inhibition, actives largely listed as inhibitors. purified Pol kappa, fluorescent DNA synthesis assay, 10 min. Q9UBT6. AID 588579; note: % is set by controls: 0 for no effect and ±100 for the full control effect
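Kinetic fluorescence screen: compound preincubated 15 min RT with 10 nM enzyme; 50 nM substrate (final) initiates; reads at 0/10 min.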
FEN1 inh: blocks human flap endonuclease 1 | 390,000 tested, 0.35% active | P39748 | Potency, µM (series often up to 114 µM), inactives show at the highest dose activity change, negative = inhibition, most hits filed as inhibitors | Recombinant FEN1 flap cleavage, fluorescence, 15 min; note: % is set by controls: 0 for no effect and ±100 for the full control effect; nearly all actives have a fitted effect of over 65% in size
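Nuclease activity of 10 nM FEN1 was measured after 15 min of room-temperature exposure to titrated compounds, by adding 50 nM flap substrate and reading plates at 0 and 15 min.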
Numbers without * were called inactive; u = inconclusive; x = not tested or not shown; [ ] = another dose, or the depositor's remark. Calls come from the whole dose curve; as a rule, active = well fitted curve in the direction sought with a large enough effect; inconclusive = small, poorly fitted or top-dose-only effect, or another doubt; inactive = no such curve, though single readings can be large; an effect the other way counts as inactive or inconclusive. Potency is the fitted concentration of half-maximal effect.

SMILES	POLB inh	TDP1 block	POLI inh	POLH inh	POLK inh	FEN1 inh
O=C(CCc1ccccc1)NCc1ccc2c(c1)CCN2C(=O)c1ccc(Cl)cc1	10%	-2%	0%	-16%	-3%[60.1 µM]	-6%
O=C1CCc2cc(S(=O)(=O)NCc3ccccc3)ccc2N1	x	1%	x	x	x	x
Cc1ccc(-n2c(=O)c3ccc(C(=O)NCc4ccco4)cc3n(Cc3ccc(Cl)cc3)c2=O)cc1	40%	-2%	4%	8%	10%	6%
C=CC(=O)O	x	-6%	x	x	3%[60.1 µM]	x
Cc1c(Cl)cccc1NC(=O)C(C)N(c1ccccc1)S(C)(=O)=O (stereo unspecified)	-6%	x	2%	-7%	-22%	-8%
CNc1ncnc2ccc(-c3ccc4c(c3)OCO4)cc12	x	x	x	x	-3%[60.1 µM]	x
O=C(O)C1Cc2ccccc2CN1C(=O)COc1ccc(Cl)cc1 (stereo unspecified)	-27%	u	-17%	32µM*	-20%	-1%
c1ccc(CNCc2nnc(-c3cc4ccccc4[nH]3)o2)cc1	x	0%	x	x	x	x
COc1ccc(/C=N/Nc2nncn2N)cc1Br	-4%	x	8.9µM*	-26%	-1%	1%
Cc1ccc(C)c2c1NC(C(=O)O)C1CC=CC21 (stereo unspecified)	x	u	11µM*	x	3.2µM*	18µM*
CN(C)c1ccc(/C=C/c2ccnc3ccccc23)cc1Br	x	x	30%	x	-5%	-6%
COc1ccc(CC(=O)Nc2cc(-c3cn4cccnc4n3)ccc2OC)cc1	2%	0%	3%	-9%	-14%[60.1 µM]	-4%
COc1ccc(-c2ccc(/C=C3/C(=N)N4C=CSC4=NC3=O)o2)c([N+](=O)[O-])c1	35µM*	2%	u	20µM*	-19%	-20%
COc1cccc(N2CC(C(=O)Nc3nnc(SCc4cccnc4)s3)CC2=O)c1 (stereo unspecified)	25µM*	-3%	u	u	-8%	-2%
O=C1c2ccccc2-c2n[nH]c3cccc1c23	32µM*	-8%[56.1 µM]	u	u	u	u
O=C(CSc1ccsc1[N+](=O)[O-])NC1CCCC1	u	-14%	45µM*	56µM*	-51%	4%
CCN(C(=O)CN1C(=O)COc2ccc(S(=O)(=O)N3CCOCC3)cc21)c1cccc(C)c1	19%	8%	27%	-17%	2%	-8%
NC(=O)CC(NC(=O)c1ccccc1)c1ccc(NCCCN2CCCC2=O)c([N+](=O)[O-])c1 (stereo unspecified)	79µM*	x	u	4%	-6%	5%
O=C(CSc1nc(-c2ccccc2)nc2ccccc12)Nc1cccc(C(=O)O)c1	0%	5%	u	35µM*	1%	-14%
Cc1ccc(CNC(=O)CN2CCN(Cc3ccc(F)cc3Cl)C2=O)cc1	6%	-9%[12.3 µM]	41%	-15%	11%	-22%
Cc1cccc(N2CCn3c2nc2c3c(=O)n(CCc3ccccc3)c(=O)n2C)c1	40µM*	5%	19%	-23%	-16%	-2%
CCCCc1nc2c(c3c1C[C@H](C)OC3)CN(S(=O)(=O)c1ccc3c(c1)OCCN3C)CC2	x	11%[21 µM]	x	x	x	x
Cc1nn(-c2ccc(N3CCCCC3)nn2)c(C)c1CCC(=O)NCc1ccccc1	15%	6%	20%	18%	9%	-3%
COc1ccc2c(CNC3CCCC3)c(C(=O)O)n(Cc3ccccc3C)c2c1	23%	3%	-4%	6%	-2%	1%
O=C(Nc1ccc(N2CCOCC2)c(S(=O)(=O)Nc2ccc(Cl)cc2)c1)c1ccc(=O)[nH]n1	x	-18%	10µM*	20µM*	u	-7%
C=CCn1c(COc2cccc(C)c2)nnc1SCC(=O)NC(=O)NCc1ccco1	20µM*	x	71µM*	u	u	-15%

Screens (PubChem BioAssay)
